Only some compounds are listed: those with a hit (about 3% of all), similar ones and a draw of the others.
ALOX12 inh = inhibitors of human 12S-lipoxygenase ALOX12. P18054. purified 12hLO, xylenol orange hydroperoxide absorbance. Potency, µM (top dose mostly 108 µM), without a hit: at the top dose activity change, negative = inhibition, most hits filed as inhibitors. 580,000 compounds, 1.1% hits; also: % is scaled to controls: 0 for no effect and ±100 for the full control effect
Target sequence (P18054 whole entry, looked up): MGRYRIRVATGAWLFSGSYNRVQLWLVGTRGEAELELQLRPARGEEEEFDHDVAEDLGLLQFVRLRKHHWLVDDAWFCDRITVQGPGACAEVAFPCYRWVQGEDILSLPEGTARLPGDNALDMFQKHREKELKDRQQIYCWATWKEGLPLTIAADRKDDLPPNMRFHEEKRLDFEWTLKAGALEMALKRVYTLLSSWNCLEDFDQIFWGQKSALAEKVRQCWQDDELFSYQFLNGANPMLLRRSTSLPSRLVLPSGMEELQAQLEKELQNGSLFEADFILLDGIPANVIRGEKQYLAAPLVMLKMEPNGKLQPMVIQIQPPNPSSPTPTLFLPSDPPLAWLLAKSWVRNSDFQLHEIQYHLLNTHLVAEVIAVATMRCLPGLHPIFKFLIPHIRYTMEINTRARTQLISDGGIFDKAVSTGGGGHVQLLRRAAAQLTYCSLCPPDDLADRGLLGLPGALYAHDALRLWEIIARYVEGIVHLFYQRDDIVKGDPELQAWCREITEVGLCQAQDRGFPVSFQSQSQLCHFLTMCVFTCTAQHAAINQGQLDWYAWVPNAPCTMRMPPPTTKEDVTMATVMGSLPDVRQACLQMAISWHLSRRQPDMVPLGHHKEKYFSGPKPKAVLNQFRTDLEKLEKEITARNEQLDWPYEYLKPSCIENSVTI
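Hydroperoxide product was detected by ferrous iron/xylenol orange as the 573 to 405 nm absorbance ratio. Arachidonic acid at 40 uM (final) was turned over for 30 min at room temperature by 150 nM human 12hLO, pH 7.0 Hepes buffer, after 15 min compound preincubation.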
GCN5L2 inh = inhibitors of human GCN5L2 histone acetyltransferase; GCN5L2 HAT assay, ThioGlo1 CoA-SH fluorescence; Q92830; 390,000 compounds, 0.21% hits; Potency, µM (top dose mostly 58.9 µM), for inactives: at the highest dose activity change, negative = inhibition, hits mostly inhibitors; also: % is scaled to controls: 0 for no effect and ±100 for the full control effect
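Enzyme at 20nM final was mixed with library compounds for 15 min at room temperature. Peptide H3(1-25) at 75uM, acetyl-CoA at 70uM and ThioGlo1 at 50uM were then added. Plates were read immediately and after 20 min (Ex340nm/Em540nm).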
PLK1 PBD inh = blocks phosphopeptide binding to human PLK1 polo-box domain | P53350 | Plk1 PBD binding of FITC phosphopeptide, fluorescence polarization | Potency, µM, inactives show max response, negative = inhibition, most hits filed as inhibitors | 360,000 compounds, 2.8% hits | AID 720504; also: series mostly up to about 57 µM; % is scaled to controls: 0 for no effect and ±100 for the full control effect; nearly all actives have a fitted effect of over 65% in size
VDR inhibitor = blocks the human vitamin D receptor; 400,000 compounds, 0.93% hits; VDR-SRC2-3 peptide fluorescence polarization, 2 h; Potency, µM, for the others: max response, negative = inhibition, hits mostly inhibitors; P11473; also: % is scaled to controls: 0 for no effect and ±100 for the full control effect
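Measured by FP: displacement of SRC2-3 coactivator peptide from VDR by library compounds, following a two-hour ambient incubation.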
VDR confirm = inhibits human vitamin D receptor, primary hit validation | 840 compounds, 89% hits | shares compounds with VDR inhibitor | VDR-coactivator inhibition assay, qHTS confirmation | Potency, µM, most hits filed as inhibitors
VDR FP fluor = VDR (human) coactivator binding inhibition, fluorescein polarization; VDR-coactivator binding, fluorescein fluorescence polarization; AID 602200; 840 compounds, 48% hits; shares compounds with VDR inhibitor; Potency, µM (titrated, usually from 57.1 µM), without a hit: top-dose activity change, negative = inhibition, most hits filed as inhibitors
VDR bla reporter = VDR (human) inhibition, cell-based beta-lactamase validation | Potency, µM (highest dose often 46.1 µM), for inactives: at the top dose activity change, negative = inhibition, actives largely listed as inhibitors | AID 602202 | shares compounds with VDR inhibitor | VDR beta-lactamase reporter cells, FRET ratio; cells co-treated with VDR agonist LG190178 | 840 compounds, 23% hits; also: % is scaled to controls: 0 for no effect and ±100 for the full control effect
VDR cytotox = cytotoxic in counter-screen for VDR inhibitors. shares compounds with VDR inhibitor. cytotoxicity counter-screen, cell viability, qHTS. Potency, µM (series often up to 48.3 µM), for the others: at the highest dose activity change, negative = cytotoxicity, usual class: cytotoxic. 840 compounds, 18% hits;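 also: plate controls were DMSO for no effect and high-concentration cycloheximide for full effect; nearly all actives have a fitted effect of over 75% in size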
TbPYK inh = Trypanosoma brucei pyruvate kinase inhibition, cherry-pick confirmation; recombinant TbPYK, Kinase-Glo ATP luminescence; AID 720569; shares compounds with PLK1 PBD inh; Potency, µM (titrated, usually from 76.9 µM), for inactives: top-dose activity change, negative = inhibition, hits mostly inhibitors; 890 compounds, 67% hits; also: % is scaled to controls: 0 for no effect and ±100 for the full control effect; nearly all actives have a fitted effect of over 70% in size
TbPYK orthogonal = inhibits T. brucei pyruvate kinase in orthogonal ADP-Glo assay; shares compounds with PLK1 PBD inh; Potency, µM (top dose mostly 76.9 µM), without a hit: at the top dose activity change, negative = inhibition, most hits filed as inhibitors; 890 compounds, 62% hits; recombinant TbPYK, ADP-Glo luminescence, 60 min; also: % is scaled to controls: 0 for no effect and ±100 for the full control effect; nearly all actives have a fitted effect of over 75% in size
An asterisk follows results filed as active; ? = inconclusive; / = not tested or not shown; [ ] = remark or other dose. Calls follow the shape of the dose curve; as a rule, active = well fitted curve in the direction sought with a large enough effect; inconclusive = small, poorly fitted or top-dose-only effect, or another doubt; inactive = no such curve, though single readings can be large; an effect the other way counts as inactive or inconclusive. Potency is read from the fitted curve at half-maximal effect.

SMILES	ALOX12 inh	GCN5L2 inh	PLK1 PBD inh	VDR inhibitor	VDR confirm	VDR FP fluor	VDR bla reporter	VDR cytotox	TbPYK inh	TbPYK orthogonal
O=C1NC(=O)C(=Cc2ccc(-c3cc(Cl)ccc3[N+](=O)[O-])o2)C(=O)N1	6.31µM*	-13.3%	1.5µM*	79.4µM*	3.36*	25.3%	?	?	7.08µM*	1.12µM*
O=C(O)c1ccccc1-c1ccc(C=C2C(=O)N(c3ccccc3)C(=S)N(c3ccccc3)C2=O)o1	31.6µM*	?	2.67µM*	15.8µM*	3.77*	?	24.4%	3.9%	31.6µM*	39.8µM*
CCn1nccc1C(=O)N1[C@H]2CC[C@@H]1c1cnc(-c3ccccc3)nc1C2	-3.2%	/	/	/	/	/	/	/	/	/
O=C1CSC(c2ccc(F)cc2F)c2cn[nH]c2N1 (centres undefined)	12.1%	/	/	/	/	/	/	/	/	/
COCc1cn(C[C@H]2C[C@@H]3CCN2C[C@@H]3C(=O)NCc2ccccc2)nn1	11.9%[176 µM]	/	/	/	/	/	/	/	/	/
CC(C)Nc1ccc(Nc2ccccc2)cc1	?	-16.1%	?	39.8µM*	?	7.08µM*	?	?	5.01µM*	15.8µM*
COc1ccc(CN2C(=O)NC(=O)/C(=C/c3cc(OC)c(OC)c(OC)c3)C2=O)cc1	?	-19.7%	11.9µM*	?	/	/	/	/	?	-27.5%
CN1C(=O)NC(=O)/C(=C/c2ccc([N+](=O)[O-])s2)C1=O	?	-1.2%	2.67µM*	44.7µM*	8.44*	?	10.5%	?	5.01µM*	11.2µM*
COc1ccccc1N1CCN(C(=O)[C@H]2CN3CCC2C[C@@H]3Cn2cc(C(C)(C)O)nn2)CC1 (some centres undefined)	17.1%	/	/	/	/	/	/	/	/	/
COC(=O)COc1ccc(/C=C2\C(=O)NC(=S)N(c3ccc(C)cc3)C2=O)cc1OC	150.6%	-13.3%	8.44µM*	25.1µM*	6.7*	?	14.8%	25.7%	?	?
NS(=O)(=O)c1ccc(-c2ccc(C=C3C(=O)NC(=O)NC3=O)o2)cc1	0.0%	-11.8%	2.67µM*	44.7µM*	?	?	6.3%	-8.8%	1.78µM*	6.31µM*
COc1cc(/C=C2\C(=O)NC(=O)N(c3ccc(C)cc3)C2=O)cc(OC)c1O	-5.3%	-9.2%	?	-28.3%	/	/	/	/	/	/
CN(C)c1ccc(C=C2C(=O)NC(=S)NC2=O)cc1[N+](=O)[O-]	?	-15.3%	3.77µM*	22.4µM*	13.4*	10µM*	28.2%	-7.6%	4.47µM*	14.1µM*
O=[S+]1([O-])NC2(CCN(Cc3ccccn3)C2)CNc2ccccc21 (centres undefined)	58.3%	/	/	/	/	/	/	/	/	/
O=C(O)CCn1cc(C=C2C(=O)NC(=S)NC2=O)c(-c2cccc(Cl)c2)n1	?	-15.2%	4.74µM*	25.1µM*	10.6*	?	13.7%	0.5%	7.08µM*	?
COc1ccc(CN2C(=O)NC(=O)/C(=C/c3ccc(OC)c(OC)c3OC)C2=O)cc1	?	-4.2%	8.44µM*	?	/	/	/	/	28.2µM*	?
Cc1cc(C=C2C(=O)N(C)C(=S)N(C)C2=O)c(C)n1-c1cccnc1	?	-14.0%	2.12µM*	?	/	/	/	/	?	?
C[N+]1(C)CCCCC1COC(=O)C(O)(c1ccccc1)c1ccccc1 (centres undefined)	/	6.2%	/	6.8%	/	/	/	/	/	/
Cc1c(C(=O)Cn2cnc3ccccc32)c2ccccc2n1C	37.6%	/	/	/	/	/	/	/	/	/

High-throughput results from PubChem BioAssay.
